Data: PubChem BioAssay (EPA / NIEHS)
The source made the active and inactive calls. How the source made its calls: active means hit-call score of the fitted dose curve at least 0.9, where 1 is the maximum; inactive means score below 0.9.

What was measured:
Details in all cases: mRNA level, 48 h; actives raise or lower the signal
[1] = read-out: Lipase C (LIPC), LIPC (gene 3990); experiment: LTEA_HepaRG_LIPC: Life Technologies and Expression Analysis (LTEA) Assay for Lipase C (LIPC) using HepaRG (AID 2283514)
Summary of the method: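 Read-out is LIPC transcript level by TaqMan qRT-PCR, normalized to three housekeeping genes, after 48 h chemical treatment of human HepaRG liver cells. Curves span eight concentrations topping at 100 uM; activity in either direction scored relative to 0.5% DMSO.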

[2] = read-out: Lipoprotein lipase (LPL), LPL (gene 4023); experiment: LTEA_HepaRG_LPL: Life Technologies and Expression Analysis (LTEA) Assay for Lipoprotein lipase (LPL) using HepaRG (AID 2283515)
Summary of the method: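 Read-out is LPL transcript level by qRT-PCR, normalized to three housekeeping genes and fitted bidirectionally against the DMSO control. Human HepaRG cells received chemicals for 48 h at up to 100 uM.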

[3] = read-out: MicroRNA 122 (MIR122), gene 406906; experiment: LTEA_HepaRG_MIR122: Life Technologies and Expression Analysis (LTEA) Assay for MicroRNA 122 (MIR122) using HepaRG (AID 2283516); further: the transcript read is the microRNA miR-122
Summary of the method: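 Differentiated human HepaRG cells in serum-free induction medium exposed 48 h to 8 half-log concentrations from 100 uM in 0.5% DMSO, duplicate. MIR122 quantified by Fluidigm TaqMan qRT-PCR, normalised to ACTB, GAPDH, POLR2A; fold change fitted bidirectionally versus DMSO.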

[4] = read-out: matrix metalloproteinase-10 (MMP10), MMP10 (gene 4319); experiment: LTEA_HepaRG_MMP10: Life Technologies and Expression Analysis (LTEA) Assay for matrix metalloproteinase-10 (MMP10) using HepaRG (AID 2283517)
Summary of the method: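 Gain or loss of MMP10 mRNA is fitted relative to the 0.5% DMSO vehicle. The human hepatic line HepaRG receives a 48-hour serum-free exposure, in duplicate, with a maximum concentration of 100 uM.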

[5] = read-out: matrix metalloproteinase-3 (MMP3), MMP3 (gene 4314); experiment: LTEA_HepaRG_MMP3: Life Technologies and Expression Analysis (LTEA) Assay for matrix metalloproteinase-3 (MMP3) using HepaRG (AID 2283519)
Summary of the method: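 HepaRG, human; 48 h dosing, 8 conc. (max 100 uM, half-log), duplicate, 0.5% DMSO. Readout: MMP3 transcript by Fluidigm TaqMan qRT-PCR, ACTB/GAPDH/POLR2A-normalised. Gain or loss fitted vs DMSO.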

[6] = read-out: Paternally Expressed 10 (PEG10), PEG10 (gene 23089); experiment: LTEA_HepaRG_PEG10: Life Technologies and Expression Analysis (LTEA) Assay for Paternally Expressed 10 (PEG10) using HepaRG (AID 2283520)
Summary of the method: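 Differentiated HepaRG cells exposed 48 h in serum-free induction medium to eight half-log concentrations topping at 100 uM, 0.5% DMSO, in duplicate. PEG10 mRNA quantified by TaqMan qRT-PCR, normalized to ACTB, GAPDH and POLR2A; bidirectional fit versus DMSO.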

[7] = read-out: Nuclear factor NF-kappa-B p105 subunit (Homo sapiens) (UniProt P19838); experiment: LTEA_HepaRG_NFKB1: Life Technologies and Expression Analysis (LTEA) Assay for Nuclear Factor Kappa B Subunit 1 (NFKB1) using HepaRG (AID 2283521)
Summary of the method: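 NFKB1 transcript was measured by TaqMan qRT-PCR on Fluidigm arrays, normalised to three housekeeping genes and fitted in both directions against 0.5% DMSO. HepaRG cells were dosed in duplicate for 48 h in serum-free induction medium, eight half-log steps from 100 uM.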

[8] = read-out: Phosphatase and tensin (PTEN), PTEN (gene 5728); experiment: LTEA_HepaRG_PTEN: Life Technologies and Expression Analysis (LTEA) Assay for Phosphatase and tensin (PTEN) using HepaRG (AID 2283523)
Summary of the method: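 Read-out is PTEN transcript level by multiplexed TaqMan qRT-PCR after 48 h chemical treatment of human HepaRG cultures in serum-free induction medium. Concentrations spanned 100 uM downward in half-log steps, 0.5% DMSO throughout; activity fitted in both directions against vehicle.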

MYC, MYC (gene 4609) = experiment: LTEA_HepaRG_MYC: Life Technologies and Expression Analysis (LTEA) Assay for MYC using HepaRG (AID 2283518)
Summary of the method: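 Differentiated human HepaRG cells, plated 48 h then switched to serum-free induction medium, were exposed in duplicate for 48 h to 8-point half-log series up to 100 uM in 0.5% DMSO. MYC mRNA measured by qRT-PCR, normalized to ACTB/GAPDH/POLR2A.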

[9] = read-out: Protein phosphatase 2A (PPP2R4), PTPA (gene 5524); experiment: LTEA_HepaRG_PPP2R4: Life Technologies and Expression Analysis (LTEA) Assay for Protein phosphatase 2A (PPP2R4) using HepaRG (AID 2283522)
Summary of the method: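 Differentiated human HepaRG cells in serum-free induction medium were exposed 48 h to 8 concentrations (top 100 µM, half-log steps, duplicate) in 0.5% DMSO. PPP2R4 mRNA was measured by TaqMan qRT-PCR, normalised to ACTB, GAPDH and POLR2A, and fitted bidirectionally versus DMSO.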

Measured: AC50

Sequence of Nuclear factor NF-kappa-B p105 subunit (Homo sapiens) (P19838 whole entry, looked up): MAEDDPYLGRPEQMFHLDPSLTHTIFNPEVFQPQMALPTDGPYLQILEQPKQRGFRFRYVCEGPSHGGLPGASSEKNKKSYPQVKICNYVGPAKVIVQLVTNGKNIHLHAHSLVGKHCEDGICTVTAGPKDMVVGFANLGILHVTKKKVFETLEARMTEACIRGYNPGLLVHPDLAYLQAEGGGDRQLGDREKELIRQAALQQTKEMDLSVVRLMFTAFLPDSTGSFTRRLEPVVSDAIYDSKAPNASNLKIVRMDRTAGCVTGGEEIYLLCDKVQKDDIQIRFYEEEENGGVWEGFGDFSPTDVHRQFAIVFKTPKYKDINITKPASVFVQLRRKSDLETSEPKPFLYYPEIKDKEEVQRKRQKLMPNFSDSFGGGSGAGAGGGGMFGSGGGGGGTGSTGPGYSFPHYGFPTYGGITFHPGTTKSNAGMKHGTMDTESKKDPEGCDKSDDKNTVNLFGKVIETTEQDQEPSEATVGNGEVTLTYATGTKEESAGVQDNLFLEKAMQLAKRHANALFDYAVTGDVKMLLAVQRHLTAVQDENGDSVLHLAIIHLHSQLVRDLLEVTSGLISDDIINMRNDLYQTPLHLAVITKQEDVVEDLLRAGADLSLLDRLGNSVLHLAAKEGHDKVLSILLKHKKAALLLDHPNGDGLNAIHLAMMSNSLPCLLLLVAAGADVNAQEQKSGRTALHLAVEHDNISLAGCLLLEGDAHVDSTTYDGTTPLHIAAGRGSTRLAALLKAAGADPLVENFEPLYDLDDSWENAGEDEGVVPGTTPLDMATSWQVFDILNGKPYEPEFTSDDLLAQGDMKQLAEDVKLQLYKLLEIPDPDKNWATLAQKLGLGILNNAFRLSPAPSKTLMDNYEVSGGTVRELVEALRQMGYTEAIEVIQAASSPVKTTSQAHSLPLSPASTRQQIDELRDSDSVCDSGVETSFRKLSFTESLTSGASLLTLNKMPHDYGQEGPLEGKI

CN(C)C(=O)NC1(c2ccccc2)CCN(CCC[C@]2(c3ccc(Cl)c(Cl)c3)CCCN(C(=O)c3ccccc3)C2)CC1
inactive: [1] | [2] | [3] | [8]
active: [4] 19.4 µM | [5] 18.2 µM | [6] 12.5 µM | [7] 21.3 µM

NC(=Nc1ccccc1)Nc1ccccc1
active: [6] 19.3 µM
not listed: [7]
inactive: all other assays above

Cc1cn([C@H]2C=C[C@@H](CO)O2)c(=O)[nH]c1=O
not listed: [7]
inactive: all other assays above

S=c1[nH]c2ccccc2s1
not listed: [7]
inactive: all other assays above

Cc1occc(=O)c1O
not listed: [4] | [9]
inactive: all other assays above

CCCC[C@H]1CN(CC2CCOCC2)C(=O)OC12CCN(C1(C)CCN(C(=O)c3c(C)ncnc3C)CC1)CC2
not listed: [7]
inactive: all other assays above

CCCCCCCCCC[N+](C)(C)[O-]
not listed: [7]
inactive: all other assays above

O=C(NS(=O)(=O)/C=C/c1cccs1)c1ccc(F)cc1Br
active: [6] 50 µM
not listed: [7] | [9]
inactive: all other assays above

CCc1nc(N)nc(N)c1-c1ccc(Cl)cc1
active: [1] 68.6 µM | [2] 75.1 µM | [3] 33.2 µM | MYC, MYC (gene 4609) 78.7 µM | [6] 38.9 µM
inactive: [4] | [5] | [9] | [8]

CC(=O)O
not listed: [7] | [9]
inactive: all other assays above

CC(COCC(C)OC(=O)c1ccccc1)OC(=O)c1ccccc1 (stereo not drawn)
not listed: [7]
inactive: all other assays above

CC(C)(O)c1ccc(CNC(=O)c2cccnc2Oc2ccc(F)cc2)cc1
active: [5] 73.2 µM
not listed: [7] | [9]
inactive: all other assays above

CC(=O)CC(c1ccccc1)c1c(O)c2ccccc2oc1=O (stereo not drawn)
not listed: [7] | [9]
inactive: all other assays above

O=C1O[C@H]([C@H](O)CO)C(O)=C1O
not listed: [7]
inactive: all other assays above

CC(C)NCC(O)c1ccc(O)c(O)c1 (stereo not drawn)
active: [1] 0.227 µM | [2] 0.319 µM | [6] 0.149 µM
not listed: [7] | [9]
inactive: all other assays above

CN(C)C(=O)NC1(c2ccccc2)CCN(CC[C@@]2(c3ccc(F)c(F)c3)CN(C(=O)c3ccccc3)CCO2)CC1
active: [1] 47 µM | [2] 31.8 µM | [6] 1.35 µM
not listed: [7] | [9]
inactive: all other assays above

O=C(Oc1ccccc1)c1cccc(C(=O)Oc2ccccc2)c1
not listed: [7] | [9]
inactive: all other assays above

CC(=O)O[C@]1(C(C)=O)CC[C@H]2[C@@H]3C=C(Cl)C4=CC(=O)[C@@H]5C[C@@H]5[C@]4(C)[C@H]3CC[C@@]21C
active: [2] 13.3 µM | MYC, MYC (gene 4609) 9.92 µM
not listed: [3] | [9]
inactive: all other assays above

COc1ccc(C(=O)Nc2nc3ccccc3c(NCc3ccccc3)c2C#N)cc1
active: [1] 15.7 µM | [2] 4.35 µM | [3] 14.7 µM | MYC, MYC (gene 4609) 14.6 µM | [5] 9.92 µM | [6] 16.1 µM
inactive: [4] | [9] | [8]

CC(C)(C)c1ccccc1
not listed: [7] | [9]
inactive: all other assays above

C/C=C/C=C/C(=O)O
not listed: [7] | [9]
inactive: all other assays above

NC1CCCCC1
not listed: [7] | [9]
inactive: all other assays above

O=C1c2c(O)cccc2Cc2cccc(O)c21
not listed: [7]
inactive: all other assays above

CCc1cc(C2=C(C(=O)O)N(c3ccccc3C(F)(F)F)S(=O)(=O)c3ccccc32)cc2c1OCO2
inactive: [3] | [4] | [9] | [8]
active: [1] 80.1 µM | [2] 74.3 µM | MYC, MYC (gene 4609) 56.7 µM | [5] 50 µM | [6] 28.5 µM
